# ELG1 DNA repair: ELG1-dependent DNA repair inhibition; HEK293T ELG1-luciferase reporter, luminescence, 16 h; DNA damage induced by 5-fluorouridine; Potency, µM (doses to about 46.1 µM), for inactives: at the top dose activity change, negative = inhibition, actives largely listed as inhibitors; 2.3% of 330,000 active; further: potency means the concentration at half of the fitted maximal effect; nearly all actives have a fitted effect of over 55% in size
#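 HEK293T cells expressing luciferase-tagged ELG1 (2,000/well) received 5-Fluorouridine plus compound or DMSO for 16 hr at 37 °C. Luciferase was read by ONE-Glo luminescence after 30 min at room temperature.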
# DT40 TDP1 CPT: DT40-hTDP1 cell growth loss with CPT; chicken DT40 Tdp1-/-;hTDP1 cells + 20 nM CPT, ATP luminescence, 48 h; Potency, µM (top dose mostly 46.2 µM), inactives show at the highest dose activity change, negative = growth inhibition, usual class: inhibitors; 12% of 420,000 active; further: potency means the concentration at half of the fitted maximal effect; nearly all actives have a fitted effect of over 55% in size
#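 Chicken DT40 Tdp1-/- cells complemented with human TDP1, 400 cells/well, exposed to compounds plus 20 nM camptothecin for at least 48 h at 37 C; viability read as ATP content by CellTiter-Glo luminescence.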
# IL1B secr inh: inhibitors of inflammasome signaling (IL-1 beta secretion); 4.7% of 360,000 active; activity change, % at 57.5 µM; THP-1 LPS/ATP IL-1B secretion, AlphaLISA, 16 h; hits give low values; AID 743279; in the data active means activity change below about -50%; inconclusive means mostly about -30% to -49%
#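 Secreted IL-1B measured by AlphaLISA bead assay after 16 h compound exposure of THP-1 cells; compounds (final up to 57.5 uM) added 1 h before LPS (250 ng/mL) and ATP (1.25 mM) stimulation; lower signal means less secretion.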
# HT1080 IDH1KD tx: HT-1080 IDH1 knockdown cell toxicity (counter line); HT-1080 IDH1 knockdown viability, ATP luminescence, 48 h; Potency, µM (top dose mostly 46.1 µM), for the others: at the top dose activity, negative = toxicity, usual class: cytotoxic; 2% of 360,000 active; AID 686971;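 further: potency means the concentration at half of the fitted maximal effect; 0% = DMSO wells and -100% = cell-free medium wells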
#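 After a 2 h attachment period, IDH1KD HT-1080 cells took pin-transferred compound for 48 h at 37 °C; ATP-based luminescence after 10 min room-temperature reagent incubation reported viability.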
# HT1080NT lethal: kills 2HG-producing HT-1080-NT fibrosarcoma cells | 1.6% of 360,000 active | Potency, µM (doses to about 46.1 µM), for inactives: at the top dose activity, negative = less viability, actives largely listed as cytotoxic | HT-1080-NT fibrosarcoma viability, CellTiter-Glo ATP luminescence, 48 h;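 further: NT is the 2HG producing partner of a matched IDH1 knockdown line; potency means the concentration at half of the fitted maximal effect; 0% = DMSO-treated cells and -100% = media-only wells without cells; nearly all actives have a fitted effect of over 55% in size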
#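 HT-1080-NT; 750 cells/well; 5% FBS RPMI; 48 h compound, 37 degrees C; CellTiter-Glo luminescence; curve fitting and curve-class assignment.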
# TDP1 cell noCPT: qHTS for Inhibitors of human tyrosyl-DNA phosphodiesterase 1 (TDP1): qHTS in cells in absence of CPT. DT40 Tdp1-/- hTDP1 cells, no CPT, ATP luminescence, 48 h. AID 686978, 2013. 15% of 420,000 active. Potency, µM (highest dose often 46.2 µM), inactives show at the highest dose activity change, negative = growth inhibition, usual class: inhibitors; further: potency means the concentration at half of the fitted maximal effect; nearly all actives have a fitted effect of over 55% in size
#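 No-CPT arm: Tdp1-/-;hTDP1 DT40 cells (400/well) plus compounds, incubated ≥48 hr at 37 °C. Readout CellTiter-Glo luminescence.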
# An asterisk follows results filed as active; ? = inconclusive; / = no result shown. Hits are enriched below; roughly 19% of the tested compounds scored in any of these assays. Unless noted, the call rests on the fitted dose curve; in most records, active means well fitted curve in the direction sought with a large enough effect; inconclusive means small, poorly fitted or top-dose-only effect, or another doubt; inactive means no such curve, though single readings can be large; an effect the other way counts as inactive or inconclusive. Unless noted, on the % scale 0 is the no-effect control and ±100 the full control effect.
SMILES,ELG1 DNA repair,DT40 TDP1 CPT,IL1B secr inh,HT1080 IDH1KD tx,HT1080NT lethal,TDP1 cell noCPT
COc1ccc(-c2noc(-c3ccoc3C)n2)cc1,?,?,25,-11%,-3%,18µM*
O=C(On1c(-c2ccccc2)nc2ccccc2c1=O)c1ccco1,/,23µM*,-25,-15%,-25%,23µM*
Cc1cn([C@H]2C[C@H](O)[C@@H](/C=C/C(=O)NCc3ccco3)O2)c(=O)[nH]c1=O,/,12%,0,5%,0%,12%
O=C(NC1CCCCC1)C(c1ccc(F)cc1)N(Cc1ccco1)C(=O)CN1C(=O)c2ccccc2S1(=O)=O (stereo unspecified),14%,?,-3,-1%,-2%,18µM*
COc1ccc(OCC(=O)Nc2ccc(OC)c(S(=O)(=O)N3CCCCC3)c2)cc1,?,15µM*,2,?,-18%,12µM*
CCOc1cc(N2CCOCC2)c(OCC)cc1NC(=O)CSc1ncccc1C(=O)O,10%,?,19,-6%,-3%,6.5µM*
O=C(CSCC(=O)N1CCCCC1)Nc1nc(-c2cccs2)cs1,?,-25%,24,-2%,3%,?
COc1ccc(-c2csc(/C(C#N)=C\c3ccc(O)c([N+](=O)[O-])c3)n2)cc1OC,15µM*,?,11,?,1%,?
O=C(C1=C[C@H](c2ccc(Br)cc2)C[C@H](OCCCCO)O1)N1CCN(Cc2ccccc2)CC1,-2%,23µM*,0,-2%,?,?
COC(=O)C1C(=O)C2=C(CC1C)Nc1ccccc1NC2c1ccc(C)s1 (stereo unspecified),11%,-19%,2,23%,0%,?
CC1(C)CC[C@]2(C(=O)O)C(O)C[C@@]3(C)C(=CCC4[C@@]5(C)CCC(O)C(C)(C)C5CC[C@@]43C)C2C1 (stereo partly specified),/,4%,/,/,/,23%
CC(=O)c1nn(-c2ccc(C(F)(F)F)cc2)c(=O)[nH]c1=O,13%,19%,16,-2%,2%,-17%
COc1cccc(/C=N/NC(=O)Cn2ccnc2C)c1,-8%,-8%,27,0%,9%,-3%
CC(C)c1cc(=O)oc2c3c4c(cc12)CCCN4CCC3,-2%,16µM*,-28,4%,-5%,?
O=C1NC2(CCCCC2)NN1c1ccccc1,/,1%,17,5.2µM*,?,?
COc1cc(/C=N/n2cnc3scc(-c4cccs4)c3c2=O)cc(OC)c1OC,?,4.6µM*,36,?,?,2.9µM*
CC(=O)Nc1ccc(C(=O)Nc2ccc(S(=O)(=O)N3CCOCC3)cc2)cc1,?,-3%,3,3%,-1%,9%
O=C1[C@@H]2CSC(c3ccc(Cl)cc3)N2C(=O)N1c1ccccc1 (stereo partly specified),/,2%,/,/,/,-28%
O=C(CSC1=NCCS1)Nc1ccnc2ccccc12,?,6.5µM*,?,-21%,?,9.2µM*
CC1(c2ccccc2)O[C@@H]2C[C@H]3[C@@H]4CCC5=CC(=O)C=C[C@]5(C)[C@@]4(F)[C@@H](O)C[C@]3(C)[C@]2(C(=O)CO)O1 (stereo partly specified),0%,?,-67*,0%,?,?
CCSc1ccc([C@@H]2[C@@H]3C(=O)N(CC)C(=O)[C@@H]3[C@]3(C(=O)OC)CCCCN23)cc1,-4%,16µM*,13,-14%,-10%,23µM*
O=C(NC1CCSC1=O)C1CC(=O)N(c2ccc(F)cc2)C1 (stereo unspecified),2%,-7%,-2,8%,15%,-9%
COC(=O)[C@H](CC(C)C)NS(=O)(=O)N[C@@H](CC(C)C)C(=O)OC,20%,?,4,5%,12%,-10%
NC(=O)CSc1ncnc2c1nnn2Cc1ccc(F)cc1,6%,2%,-96*,?,-15%,?
